The record followed here is PubChem BioAssay.

Molecules are shown by their SMILES. Activity calls are given as the source filed them.

The subject of test [1] is Plasmodium falciparum Sir2 (PF13_0152, Sir2A). The test can be described thus: Plasmodium falciparum Sir2A binding compounds – biochemical, small-molecule microarray, 635 nm fluorescence, primary screen (AID 1098).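 Also: score merges spot fluorescence intensity with its signal-to-noise ratio.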 To be noted: fluorescence 635 nm, higher = more signal.
Test [2] is described as follows: probe aDKK1 binding to arrayed compounds – biochemical, biotinylated probe, 635/667 nm fluorescence, primary screen (AID 1099).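 Also: score merges 667nm spot fluorescence with signal to noise across triplicate slides.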 Particulars: small-molecule microarray, higher = more signal.
A short description of test [3]: probe aCHRDL2 binding to arrayed compounds – biochemical, biotinylated probe, 635/667 nm fluorescence, primary screen (AID 1100). Particulars: small-molecule microarray, higher = more signal.
Test [4] can be described thus: change in splice reporter luminescence, either direction, cell-based, HEK293, spliceosome inhibition project, primary screen (AID 1101).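 Also: HEK293 cells carrying a splicing-competent luciferase reporter gene; test concentration not given here.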 To be noted: HEK293 splicing luciferase reporter, 24 h, higher = more signal, called active from +8 up or from −8 down.
In test [5] the target is Fibroblast growth factor 10 (Homo sapiens) (UniProt O15520). The test can be described thus: compounds binding fibroblast growth factor 10 – biochemical, small-molecule microarray, 635 nm fluorescence, primary screen (AID 1102). To be noted: FGF10 binding, fluorescence 635 nm, higher = more signal.
The subject of test [6] is glycogen synthase kinase-3 (GSK3A per assay name; protocol says GSK3B). Description: compounds binding glycogen synthase kinase-3 – biochemical, small-molecule microarray, 635 nm fluorescence, GSK3A, primary screen (AID 1103). Also: the record names both GSK3A and GSK3B. To be noted: fluorescence 635 nm, higher = more signal.
For test [7], the target named is Epidermal growth factor receptor (Homo sapiens) (UniProt P00533). Description: compounds binding epidermal growth factor receptor – biochemical, small-molecule microarray, 635 nm fluorescence, primary screen (AID 1104).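 Also: score merges 667 nm emission intensity with spot signal to noise over triplicate slides.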 To be noted: EGFR binding, higher = more signal.
The target of test [8] is Follistatin-related protein 3 (Homo sapiens) (UniProt O95633). The test can be described thus: compounds binding follistatin-related protein 3 – biochemical, small-molecule microarray, 635 nm fluorescence, primary screen (AID 1105).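 Also: score merges emission near 667 nm and signal to noise per printed spot across three slides.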 To be noted: FSTL3 binding, higher = more signal.
Test [9] has as its target Dickkopf-related protein 1 (Homo sapiens) (UniProt O94907). Description: small molecules binding DKK1 protein – biochemical, small-molecule microarray, 635 nm fluorescence scan, primary screen (AID 1106).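 Also: score merges emission near 667 nm with signal to noise over three replicate slides.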 Particulars: higher = more signal.
For test [10], the system named is Inhibin beta A chain (activin A). The test can be described thus: small molecules binding activin A – biochemical, small-molecule microarray, 635 nm fluorescence scan, primary screen (AID 1107).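 Also: mouse activin A protein probed at 4.33 µg/mL on printed slides; score merges bound-protein fluorescence near 667 nm with spot signal-to-noise.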 Particulars: INHBA, higher = more signal.
The test system of test [11] is Human papillomavirus type 1a protein E7 (residues 44-93). Description: small molecules binding HPV E7 44-93 – biochemical, small-molecule microarray, residues 44-93, 635 nm fluorescence, primary screen (AID 1108).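 Also: E7 fragment applied at 1 µg/mL in TBST for 1 h at 4 C; score combines spot fluorescence with its signal to noise ratio.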 Particulars: fluorescence 635 nm, higher = more signal.
A short description of test [12]: hepatitis C replication reporter changes, two-sided – Huh7 cells, luciferase reporter, HCV replication inhibitor project, primary screen (AID 1109).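 Also: huh7 hepatoma cells harbouring a luciferase neomycin HCV replicon reporter; luciferase luminescence as measure of HCV replicon replication; test concentration not given here.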 Particulars: Huh7 HCV replicon luciferase reporter, 48 h; higher = more signal. Background: Reporter assays use an easily measured gene product as a stand-in for the process of interest.
The target in test [13] is Left-right determination factor 2 (Homo sapiens) (UniProt O00292). Description: small molecules binding LEFTY2 protein – biochemical, small-molecule microarray, 635 nm fluorescence scan, primary screen (AID 1110). To be noted: higher = more signal.
Test [14] deals with Calmodulin-1 (Homo sapiens) (UniProt P0DP23). The test can be described thus: small molecules binding calmodulin-1 with EGTA – biochemical, small-molecule microarray, Cy5-labelled CALM1, profiling panel (AID 1111).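 Also: labelled calmodulin applied in Tris saline Tween buffer holding calcium plus EGTA and DTT.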 To be noted: Cy5-CALM1 binding fluorescence, higher = more signal.
Test [15] shares this target. Description: small molecules binding Ca-loaded calmodulin-1 – biochemical, small-molecule microarray, Cy5-labelled CALM1, plus calcium, artefact control for SMM control-protein annotation, profiling panel (AID 1112).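 Also: score merges spot fluorescence with signal to noise from triplicate slides.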 Particulars: Cy5-CALM1 binding fluorescence, higher = more signal.
The nature of test [16]: probe aWnt5a binding to arrayed compounds – biochemical, biotinylated probe, 635/667 nm fluorescence, primary screen (AID 1113).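 Also: score merges 667 nm fluorescence intensity with signal-to-noise per printed feature.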 Particulars: small-molecule microarray, higher = more signal.
The nature of test [17]: probe aShh binding to arrayed compounds – biochemical, biotinylated probe, 635/667 nm fluorescence, primary screen (AID 1114).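 Also: probe is biotin-labelled aShh protein from a stem cell growth factor screen; measures binding of labelled protein to compounds printed on the slide; score merges feature fluorescence at 667 nm with signal-to-noise.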 Particulars: small-molecule microarray, higher = more signal.
Test [18] is described as follows: probe aNog binding to arrayed compounds – biochemical, biotinylated probe, 635/667 nm fluorescence, primary screen (AID 1115).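 Also: probe is biotinylated aNog protein used at 0.15 µg/mL for 1 h at 4 C; z-score combines 667 nm fluorescence of each spot with its signal to noise.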 To be noted: small-molecule microarray, higher = more signal.
For test [19], the target named is Torsin-1A-interacting protein 1 (Homo sapiens) (UniProt Q5JTV8). Description: compound microarray binding of lysate hLAP1 – cell lysate, small-molecule microarray, COS7 lysate, 635/667 nm fluorescence, primary screen (AID 1116). To be noted: 635 nm fluorescence, higher = more signal.
Test [20] deals with Alpha-bungarotoxin (Bungarus multicinctus) (UniProt P60615). The test can be described thus: compounds binding labelled alpha-BTX control protein – biochemical, small-molecule microarray, Alexa647 label, 635/667 nm fluorescence, artefact control for SMM control protein annotation, profiling panel (AID 1117). Particulars: alpha-BTX-A647 binding fluorescence, higher = more signal.
Sequence of Alpha-bungarotoxin (Bungarus multicinctus) (P60615 whole entry, looked up): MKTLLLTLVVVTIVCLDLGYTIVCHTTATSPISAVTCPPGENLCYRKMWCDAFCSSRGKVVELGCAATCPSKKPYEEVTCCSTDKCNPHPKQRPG

Sequence of Dickkopf-related protein 1 (Homo sapiens) (O94907 whole entry, looked up): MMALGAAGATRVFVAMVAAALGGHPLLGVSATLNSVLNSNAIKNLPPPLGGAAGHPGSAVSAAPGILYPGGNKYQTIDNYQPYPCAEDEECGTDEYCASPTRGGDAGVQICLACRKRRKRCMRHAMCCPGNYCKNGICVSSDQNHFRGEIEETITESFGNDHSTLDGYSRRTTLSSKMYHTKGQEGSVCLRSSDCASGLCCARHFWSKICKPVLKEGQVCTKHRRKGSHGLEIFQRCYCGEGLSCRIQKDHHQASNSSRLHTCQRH
Sequence of Follistatin-related protein 3 (Homo sapiens) (O95633 whole entry, looked up): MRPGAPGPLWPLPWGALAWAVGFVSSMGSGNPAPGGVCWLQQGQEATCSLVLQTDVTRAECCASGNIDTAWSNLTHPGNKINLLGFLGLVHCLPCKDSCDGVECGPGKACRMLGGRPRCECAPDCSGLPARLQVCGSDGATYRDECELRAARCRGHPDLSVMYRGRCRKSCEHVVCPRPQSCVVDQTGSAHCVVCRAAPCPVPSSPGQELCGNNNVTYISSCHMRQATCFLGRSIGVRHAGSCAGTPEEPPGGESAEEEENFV
Sequence of Torsin-1A-interacting protein 1 (Homo sapiens) (Q5JTV8 whole entry, looked up): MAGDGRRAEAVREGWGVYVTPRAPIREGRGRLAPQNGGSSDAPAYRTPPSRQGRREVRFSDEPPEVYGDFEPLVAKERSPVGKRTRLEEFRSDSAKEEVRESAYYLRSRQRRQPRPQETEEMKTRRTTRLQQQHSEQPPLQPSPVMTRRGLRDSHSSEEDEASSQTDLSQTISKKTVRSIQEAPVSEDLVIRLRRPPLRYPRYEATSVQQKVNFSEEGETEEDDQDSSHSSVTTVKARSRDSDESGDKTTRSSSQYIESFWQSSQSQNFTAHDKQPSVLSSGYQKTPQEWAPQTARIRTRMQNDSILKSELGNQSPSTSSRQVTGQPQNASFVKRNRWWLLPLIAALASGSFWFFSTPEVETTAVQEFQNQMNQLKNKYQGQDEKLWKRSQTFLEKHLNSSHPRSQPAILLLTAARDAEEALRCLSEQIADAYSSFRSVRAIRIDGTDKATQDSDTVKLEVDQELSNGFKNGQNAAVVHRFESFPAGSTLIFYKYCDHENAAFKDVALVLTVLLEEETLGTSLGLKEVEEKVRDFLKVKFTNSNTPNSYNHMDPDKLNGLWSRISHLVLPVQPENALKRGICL
Sequence of Fibroblast growth factor 10 (Homo sapiens) (O15520 whole entry, looked up): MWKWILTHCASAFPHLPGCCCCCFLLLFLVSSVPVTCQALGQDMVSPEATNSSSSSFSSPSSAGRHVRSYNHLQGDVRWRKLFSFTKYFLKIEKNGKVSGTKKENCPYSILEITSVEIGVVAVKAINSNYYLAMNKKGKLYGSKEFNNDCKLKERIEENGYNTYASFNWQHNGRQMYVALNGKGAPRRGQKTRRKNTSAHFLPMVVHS
Sequence of Epidermal growth factor receptor (Homo sapiens) (P00533 whole entry, looked up): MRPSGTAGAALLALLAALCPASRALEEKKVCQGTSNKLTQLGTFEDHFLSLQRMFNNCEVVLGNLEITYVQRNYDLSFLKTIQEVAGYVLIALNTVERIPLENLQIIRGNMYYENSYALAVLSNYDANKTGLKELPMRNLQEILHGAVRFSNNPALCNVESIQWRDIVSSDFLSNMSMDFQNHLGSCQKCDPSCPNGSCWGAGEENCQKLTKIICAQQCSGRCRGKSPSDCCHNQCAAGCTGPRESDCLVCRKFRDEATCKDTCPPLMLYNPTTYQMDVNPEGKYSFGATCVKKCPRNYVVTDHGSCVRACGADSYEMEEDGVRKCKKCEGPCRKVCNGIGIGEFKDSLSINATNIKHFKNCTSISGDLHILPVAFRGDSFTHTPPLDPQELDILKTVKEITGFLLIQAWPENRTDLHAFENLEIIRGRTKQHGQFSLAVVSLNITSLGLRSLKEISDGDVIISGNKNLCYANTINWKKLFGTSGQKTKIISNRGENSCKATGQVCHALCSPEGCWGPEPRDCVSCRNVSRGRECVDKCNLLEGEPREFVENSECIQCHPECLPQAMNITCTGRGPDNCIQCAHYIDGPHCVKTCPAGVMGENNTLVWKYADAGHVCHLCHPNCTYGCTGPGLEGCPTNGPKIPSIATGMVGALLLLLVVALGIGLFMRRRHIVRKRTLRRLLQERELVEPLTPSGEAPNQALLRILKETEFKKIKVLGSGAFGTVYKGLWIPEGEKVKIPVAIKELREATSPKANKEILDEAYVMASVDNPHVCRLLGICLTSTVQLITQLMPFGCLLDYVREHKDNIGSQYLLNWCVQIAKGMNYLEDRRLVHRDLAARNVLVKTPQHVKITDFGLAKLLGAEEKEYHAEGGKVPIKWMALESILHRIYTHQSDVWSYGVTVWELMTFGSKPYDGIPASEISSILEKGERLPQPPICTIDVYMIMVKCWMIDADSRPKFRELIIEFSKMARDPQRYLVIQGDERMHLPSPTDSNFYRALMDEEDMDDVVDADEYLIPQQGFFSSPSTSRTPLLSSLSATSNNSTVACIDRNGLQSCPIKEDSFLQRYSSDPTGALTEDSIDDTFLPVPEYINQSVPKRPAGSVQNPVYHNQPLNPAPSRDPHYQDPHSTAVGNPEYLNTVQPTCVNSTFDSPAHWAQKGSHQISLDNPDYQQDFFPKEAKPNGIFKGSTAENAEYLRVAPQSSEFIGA
Sequence of Left-right determination factor 2 (Homo sapiens) (O00292 whole entry, looked up): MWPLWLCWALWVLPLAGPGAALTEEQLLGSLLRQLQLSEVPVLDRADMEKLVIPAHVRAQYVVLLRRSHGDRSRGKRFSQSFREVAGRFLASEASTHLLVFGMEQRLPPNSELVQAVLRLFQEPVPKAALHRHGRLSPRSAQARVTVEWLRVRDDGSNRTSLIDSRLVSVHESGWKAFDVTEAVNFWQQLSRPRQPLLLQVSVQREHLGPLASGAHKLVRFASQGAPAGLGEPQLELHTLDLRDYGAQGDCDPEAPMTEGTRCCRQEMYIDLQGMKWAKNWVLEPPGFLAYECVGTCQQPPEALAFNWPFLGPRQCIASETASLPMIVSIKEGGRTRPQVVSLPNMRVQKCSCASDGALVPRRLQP

Consider `CO[C@@H]1COC(=O)[C@H](C)NC(=O)CC=C[C@@H](C)[C@H](OC)COC(=O)[C@H](C)NC(=O)CC=C[C@H]1C`, for which the composite z-score in test [1] was 0.343; in test [2] it was -0.58; in test [3] it was -0.717; in test [5], 0.43; in [6], 0.57; in [7], 0.55. The composite z-score in [8] is 0.66; in test [9], 0.503; in test [10], 0.136; in test [11], 0.0508; in test [13], 0.787; in test [14] it was -0.202. Besides, the composite z-score in test [15] is -1.26; in test [16], -0.0684; in test [17], -0.223; in test [18], -0.248; in [19] it was 0.0309; in test [20] it was -0.59. The values for the z-score in test [4] and in [12] were -0.415 (inactive) and -0.0787, respectively.

Regarding `O=C(NCC(O)CO)[C@]1(Cc2ccccc2)N=C(c2ccc(OCCCO)cc2)O[C@@H]1c1ccccc1` (stereo not given in full), the composite z-score in test [1] is 1.51; in [2], 1; in test [3] it was 0.955; in [5] it was -0.23; in [6] it was -0.0255; in test [7] it was -1.25. Further, the composite z-score is -0.376 in [8]; -0.197 in [9]; 0.148 in test [10]; 0.679 in test [11]; -1.48 in [13]; 2.61 in test [14]. For the same compound, the composite z-score in test [15] is 1.31; in test [16] it was 0.225; in test [17], -0.0642; in test [18], 1.68; in [19] it was 2.64; in [20], 2.27. The z-score in test [4] was -1.47 (inactive); in test [12], -0.378.

`CCCC=C(CCC)[C@@H](NC(=O)c1ccccc1)c1ccccc1`: the composite z-score in test [1] is -0.597; in test [2], 0.712; in test [3], 1.07; in test [5] it was -0.0829; in test [6] it was -1.87; in test [7], -0.292. For the same compound, the composite z-score in test [8] is -0.501; in [9], -0.0056; in test [10] it was 1.16; in test [11], 0.0084; in test [13], -0.621; in [14] it was 0.323. The composite z-score was 1.09 in test [15]; -0.0299 in test [16]; 0.217 in test [17]; 0.766 in test [18]; -0.439 in test [19]; -0.445 in test [20]. Further, the z-score in [4] was -0.0542 (inactive); in test [12], -0.12.

As for `C[C@@H]1CC[C@H]2C(=O)N3[C@@H](CC[C@@H](C)[C@@H]3c3cccc(N4CCOCC4)c3)C(=O)N2[C@H]1c1cccc(N2CCOCC2)c1`, the composite z-score worked out at 1.15 in [1]; 0.335 in [2]; 0.189 in test [3]; 0.37 in test [5]; 0.513 in test [6]; 0.224 in test [7]. The composite z-score is 1.12 in [8]; 1.82 in test [9]; 0.866 in test [10]; 0.384 in test [11]; 0.676 in test [13]; -0.413 in test [14]. In addition, the composite z-score is -0.403 in test [15]; -0.0478 in test [16]; 0.51 in test [17]; -0.459 in test [18]; 0.653 in [19]; 1.03 in test [20]. Besides, the z-score in [4] was -0.188 (inactive); in [12] it was 0.27.

Consider `C=CCNC(=O)[C@H]1[C@@H]2C(=O)O[C@@H](c3ccccc3)[C@@H](c3ccccc3)N2[C@@H](c2ccc(O)cc2)[C@]12C(=O)Nc1ccc(C#CCNC(N)=O)cc12`, for which the composite z-score is 1.5 in test [1]; 0.24 in test [2]; 0.262 in test [3]; -0.327 in test [5]; -0.304 in test [6]; -0.856 in test [7]. In addition, the composite z-score in test [8] was -1.03; in [9], -0.351; in test [10], 0.323; in [11], 0.0632; in [13] it was -0.84; in [14] it was -0.439. Further, the composite z-score in [15] is -0.0701; in test [16], -0.161; in test [17], -0.467; in test [18], 0.0863; in test [19] it was 0.239; in test [20] it was 0.543. Also, the z-score is -0.335 (inactive) in test [4] and 0.567 in [12].
